# Data reported in PubChem BioAssay (NCATS).
# Values joined by “and” are separate entries in the source; they are usually repeats but may differ in a detail not shown here. Equal entries are not always repeated. A number with no mark means an inactive call. Results filed as inconclusive are left out. Entries that show only a call come without a potency. Active and inactive are the calls of the source. Unless noted, calls follow the shape of the dose curve; as a rule, active = well fitted curve in the direction sought with a large enough effect; inconclusive = small, poorly fitted or top-dose-only effect, or another doubt; inactive = no such curve, though single readings can be large; an effect the other way counts as inactive or inconclusive.
# How the values were obtained:
# [1] = HTS Assay for Allosteric Antagonists of the Human D2 Dopamine Receptor: Hit Validation in HTRF (AID 624455);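 also: stable D1 dopamine receptor cell line scored for blocking the D1 response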
# Outline: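 Validation of hits used D1 receptor stably expressed in cells with HTRF detection of response inhibition; origin screen measured calcium flux following EC80 dopamine in a force-coupled, inducible Hek293 Trex D2 cell line.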
# [2] = target: Arylsulfatase A (Homo sapiens) (UniProt P15289); experiment: qHTS screen for enhancers of Arylsulfatase A (ASA1): LOPAC Validation Assay (AID 720538); also: potency is read from the fitted curve at half-maximal effect
# Chain of Arylsulfatase A (Homo sapiens) (P15289 whole entry, looked up): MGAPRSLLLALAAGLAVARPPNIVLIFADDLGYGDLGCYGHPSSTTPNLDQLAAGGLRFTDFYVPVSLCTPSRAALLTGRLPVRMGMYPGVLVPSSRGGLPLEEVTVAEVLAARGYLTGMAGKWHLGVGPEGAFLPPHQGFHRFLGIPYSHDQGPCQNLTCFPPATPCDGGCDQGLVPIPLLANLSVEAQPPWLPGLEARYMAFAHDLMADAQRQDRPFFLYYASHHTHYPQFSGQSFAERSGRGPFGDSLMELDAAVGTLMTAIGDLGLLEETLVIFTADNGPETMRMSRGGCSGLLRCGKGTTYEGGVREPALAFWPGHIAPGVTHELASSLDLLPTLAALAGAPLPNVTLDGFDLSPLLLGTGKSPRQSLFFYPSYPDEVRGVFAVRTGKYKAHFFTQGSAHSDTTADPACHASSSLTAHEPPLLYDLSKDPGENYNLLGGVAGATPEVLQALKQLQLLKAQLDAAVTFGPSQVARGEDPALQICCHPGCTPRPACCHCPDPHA
# Outline: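 SV40-transformed skin fibroblasts from an MLD patient (ASA-I179S) were treated with compounds for 48h at 37 degree C, then lysed with 0.5mM pNCS final substrate for 14h at room temperature; NaOH stop, fluorescence read (Ex=525 nm; Em=598 nm).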
# [3] = qHTS for compounds that reverse cellular toxicity of Amyloid beta (A-beta) peptide in yeast: LOPAC Validation Assay (AID 720559)
# Outline: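 Yeast cells expressing toxic A-beta were combined with pinned compounds in growth medium and incubated 48 hr at 30 C. Growth was read as absorbance at 600 nm and normalized to DMSO and to an equimolar FeCl3/clioquinol positive control.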
# [4] = qHTS assay for small molecule agonists of the antioxidant response element (ARE) signaling pathway (AID 651741; active = well fitted activation curve with a large enough effect in the signal ratio; the % refers to the signal ratio; also: potency is read from the fitted curve at half-maximal effect)
# Outline: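 Beta-lactamase reporter expression driven by the antioxidant response element in HepG2 cells was detected by fluorescence with LiveBLAzer B/G FRET substrate (2 h, room temperature) following 16 h compound treatment at 37 C.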
# [5] = qHTS assay for small molecule activators of the p53 signaling pathway (AID 651743; active = well fitted activation curve with a large enough effect in the signal ratio, not every such curve was filed as active; the % refers to the signal ratio; also: series mostly up to about 92 µM); settings: HCT-116 p53RE-bla, beta-lactamase FRET ratio, 16 h; activation: hits give high values
# Outline: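 Here HCT-116 cells with an integrated p53-responsive beta-lactamase gene were incubated with compounds (16 hours, 37 C) after a 5-hour plating period; beta-lactamase activity was detected as fluorescence intensity via B/G FRET substrate.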
# [6] = target: Peroxisome proliferator-activated receptor alpha (Homo sapiens) (UniProt Q07869); experiment: qHTS assay for small molecule agonists of the peroxisome proliferator-activated receptor alpha (PPARalpha) signaling pathway (AID 651778); settings: PathHunter PPARalpha complementation, chemiluminescence, 6 h; hits give high values
# Chain of Peroxisome proliferator-activated receptor alpha (Homo sapiens) (Q07869 whole entry, looked up): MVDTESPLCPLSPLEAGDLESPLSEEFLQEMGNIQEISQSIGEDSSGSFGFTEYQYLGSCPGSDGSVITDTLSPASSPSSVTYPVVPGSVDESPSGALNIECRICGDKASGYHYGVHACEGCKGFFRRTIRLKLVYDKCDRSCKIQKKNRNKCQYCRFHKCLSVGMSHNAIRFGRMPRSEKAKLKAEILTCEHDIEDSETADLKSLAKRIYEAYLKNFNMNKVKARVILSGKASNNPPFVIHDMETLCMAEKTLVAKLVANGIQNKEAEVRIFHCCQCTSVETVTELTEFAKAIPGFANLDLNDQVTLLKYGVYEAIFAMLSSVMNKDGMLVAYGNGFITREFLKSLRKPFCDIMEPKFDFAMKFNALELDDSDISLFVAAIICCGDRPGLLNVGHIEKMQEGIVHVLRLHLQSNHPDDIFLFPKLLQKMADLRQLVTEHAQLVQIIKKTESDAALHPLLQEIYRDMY
# Outline: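 Cells plated at 2,000/well and held overnight at 37 C, 5% CO2, then compound added by pin tool for 6 hr; after PathHunter detection reagent and 60 min at room temperature, chemiluminescence from enzyme complementation was read.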
# [7] = target: Nuclear receptor ROR-gamma (Homo sapiens) (UniProt P51449); experiment: qHTS assay for small molecule antagonists of the retinoid-related orphan receptor gamma (ROR-gamma) signaling pathway (AID 651802); also: nearly all actives have a fitted effect of over 60% in size; also: potency is read from the fitted curve at half-maximal effect
# Chain of Nuclear receptor ROR-gamma (Homo sapiens) (P51449 whole entry, looked up): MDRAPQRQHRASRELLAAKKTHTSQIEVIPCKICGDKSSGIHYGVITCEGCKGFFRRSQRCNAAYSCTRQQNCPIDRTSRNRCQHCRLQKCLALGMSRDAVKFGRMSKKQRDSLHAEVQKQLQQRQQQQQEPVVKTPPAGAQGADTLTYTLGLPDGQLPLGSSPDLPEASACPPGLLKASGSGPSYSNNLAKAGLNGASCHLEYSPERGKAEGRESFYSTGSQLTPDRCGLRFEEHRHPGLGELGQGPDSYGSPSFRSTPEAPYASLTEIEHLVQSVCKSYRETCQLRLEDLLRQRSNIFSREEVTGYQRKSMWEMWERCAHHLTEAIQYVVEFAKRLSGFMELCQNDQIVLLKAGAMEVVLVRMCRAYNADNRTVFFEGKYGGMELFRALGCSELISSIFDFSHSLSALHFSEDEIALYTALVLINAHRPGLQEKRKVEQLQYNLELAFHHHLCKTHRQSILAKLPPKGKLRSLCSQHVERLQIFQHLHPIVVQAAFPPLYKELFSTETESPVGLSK
# Outline: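 Doxycycline-induced reporter activity in engineered CHO cells (TET-inducible ROR, RORE-LUC) was measured by luminescence after 16hr compound exposure at 37C.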
# [8] = qHTS assay for small molecule disruptors of the mitochondrial membrane potential - 1 hr assay (AID 651754; calls by dose curve; also: nearly all actives have a fitted effect of over 35% in size)
# Outline: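 In this qHTS format, a 1 hr compound treatment of HepG2 cells precedes Mito-MPS staining, and membrane potential is judged from aggregate (red) against monomer (green) fluorescence intensity.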
# [9] = qHTS assay for small molecule disruptors of the mitochondrial membrane potential - 5 hr assay (AID 651755; calls by dose curve; also: nearly all actives have a fitted effect of over 40% in size)
# Outline: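 Seed HepG2 overnight, add compound, incubate 5 hr at 37C and 5% CO2, stain 30 min with Mito-MPS, then measure monomer (490/535 nm) and aggregate (540/590 nm) fluorescence.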
compound,measurement,setting,value
N#C/C(=C/c1ccc(O)c(O)c1)C(N)=S,Potency,[1],inactive
same,Potency,[2],inactive
same,outcome,[3],inactive
c1ccc2cc(CC3=NCCN3)ccc2c1,Potency,[1],inactive
same,Potency,[2],inactive
same,outcome,[3],inactive
C[N+]1(C)CCc2cc3c(cc2[C@H]1[C@@H]1OC(=O)c2c1ccc1c2OCO1)OCO3,Potency,[1],inactive
same,Potency,[2],inactive
same,outcome,[3],inactive
CN(N=O)c1cc(O)ccc1O,Potency,[1],inactive
same,Potency,[2],inactive
same,outcome,[3],inactive
C[C@@H]1O[C@H](C[N+](C)(C)C)CS1,Potency,[1],inactive
same,Potency,[2],inactive
same,outcome,[3],inactive
NC(=O)CI,Potency,[1],inactive
same,Potency,[2],inactive
same,outcome,[3],inactive
NC(=O)c1ccc(OCC(O)CN2CC=C(c3ccc(F)cc3)CC2)cc1 (centres undefined),Potency,[1],inactive
same,Potency,[2],inactive
same,outcome,[3],inactive
O=[N+]([O-])c1cc(O)c(O)c([N+](=O)[O-])c1,Potency,[1],inactive
same,Potency,[2],19 µM (active)
same,outcome,[3],inactive
CCCn1c(=O)c2[nH]c(C3CCCC3)nc2n(CCCOC(=O)c2ccc(S(=O)(=O)F)cc2)c1=O,Potency,[1],inactive
same,Potency,[2],inactive
same,outcome,[3],inactive
CNc1ccc2oc(C[C@H]3O[C@@]4(CC[C@H]3C)O[C@H]([C@H](C)C(=O)c3ccc[nH]3)[C@H](C)C[C@H]4C)nc2c1C(=O)O,Potency,[1],inactive
same,Potency,[2],inactive
same,outcome,[3],inactive
C=CCN(C1=NCCN1)c1c(Cl)cccc1Cl,Potency,[1],inactive
same,Potency,[2],inactive
same,outcome,[3],inactive
CCN(CCCl)Cc1ccccc1Br,Potency,[1],inactive
same,Potency,[2],inactive
same,outcome,[3],inactive
CCN1C[C@@]2(COC)C3[C@@H](OC)C4[C@@H]1C3([C@@H]1C[C@]3(O)[C@H](OC(=O)c5ccccc5)[C@@H]1[C@]4(OC(C)=O)[C@@H](O)[C@@H]3OC)[C@H](OC)C[C@H]2O,Potency,[1],inactive
same,Potency,[2],inactive
same,outcome,[3],inactive
C#CCN[C@H](C)Cc1ccccc1,Potency,[1],inactive
same,Potency,[2],inactive
same,outcome,[3],inactive
CCCN(CCC)C1Cc2cc(OC)c(OC)cc2C1,Potency,[1],inactive
same,Potency,[2],inactive
same,outcome,[3],inactive
COc1ccc(CNC(=O)/C=C/c2ccc3[nH]cc(CCN(C)C)c3c2)cc1,Potency,[1],inactive
same,Potency,[2],inactive
same,outcome,[3],inactive
Nc1ccc(CCN2CCN(c3cccc(C(F)(F)F)c3)CC2)cc1,Potency,[1],inactive
same,Potency,[2],inactive
same,outcome,[3],inactive
O=C1CC[C@@]2(O)C3Cc4ccc(O)c5c4C2(CCN3CC2CC2)[C@H]1O5 (some centres undefined),Potency,[1],inactive
same,Potency,[2],0.426 µM (active)
same,outcome,[3],inactive
C=CCN1CCC23c4c5ccc(O)c4O[C@H]2C(=O)CC[C@@]3(O)C1C5 (some centres undefined),Potency,[1],inactive
same,Potency,[2],inactive
same,outcome,[3],inactive
C[C@H](N)CN1CCc2ccc(Br)cc21,Potency,[1],inactive
same,Potency,[2],inactive
same,outcome,[3],inactive
NC(C(=O)O)c1cc(=O)[nH]o1 (centres undefined),Potency,[1],inactive
same,Potency,[2],inactive
same,outcome,[3],inactive
C=CCN1CC[C@]23c4c5ccc(O)c4O[C@@H]2/C(=N/N=C2\CC[C@@]4(O)C6Cc7ccc(O)c8c7[C@@]4(CCN6CC=C)[C@@H]2O8)CC[C@@]3(O)C1C5,Potency,[1],inactive
same,Potency,[2],inactive
same,outcome,[3],inactive
COc1ccc2c(c1)C13CCCCC1C(C2)N(C)CC3 (centres undefined),Potency,[1],inactive
same,Potency,[2],inactive
same,outcome,[3],inactive
COC(=O)N1CCN(C(=O)Cc2ccc(Cl)c(Cl)c2)C(CN2CCCC2)C1 (centres undefined),Potency,[1],inactive
same,Potency,[2],inactive
same,outcome,[3],inactive
COc1ccc2c(c1)[C@@]13CCCC[C@H]1[C@@H](C2)NCC3,Potency,[1],inactive
same,Potency,[2],inactive
same,outcome,[3],inactive
C/C(O)=C(\C#N)C(=O)Nc1cc(Br)ccc1Br,Potency,[1],inactive
same,Potency,[2],inactive
same,outcome,[3],inactive
CCn1cnc2c(Nc3cccc(Cl)c3)nc(N[C@@H]3CCCC[C@@H]3N)nc21,Potency,[1],inactive
same,Potency,[2],inactive
same,outcome,[3],inactive
O=C1C[C@@H]2OCC=C3CN4CC[C@]56c7ccccc7N1[C@H]5[C@H]2[C@H]3C[C@H]46,Potency,[4],inactive
same,activation,[5],-1.99%
same,max response,[6],-1.11%
CCOP(=O)(OCC)O/C(=C/Cl)c1ccc(Cl)cc1Cl,Potency,[4],30.6 µM (active)
same,activation,[5],-2.13% and -0.49%
same,max response,[6],-3.2% and -2.2%
C[C@]12CCC(=O)C[C@@H]1CC[C@@H]1[C@@H]2CC[C@]2(C)[C@@H](O)CC[C@@H]12,Potency,[4],24.3 µM (active)
same,activation,[5],-3.4% and -1.57%
same,max response,[6],-1.24% and 0.0043%
same,Potency,[7],26.6 µM (active)
CCCCCl,Potency,[4],inactive
same,activation,[5],-4.24%
same,Potency,[8],inactive
same,Potency,[9],inactive
same,max response,[6],-3.81%
same,Potency,[7],inactive
CC(=O)NBr,Potency,[1],inactive
same,outcome,[3],inactive
COCC(C)N(C(=O)CCl)c1c(C)csc1C (centres undefined),Potency,[4],15.4 µM (active)
same,activation,[5],-0.528%
same,max response,[6],-3.83%
Cc1cc([C@@H]2CCCN2C)on1,Potency,[1],inactive
same,outcome,[3],inactive
